NOD2-RIPK2 inh – blocks binding of human NOD2 to RIPK2. CHO BLA complementation NOD2-RIPK2, CCF4 ratio. actives 0.38% (n = 360,000). O43353. inhibition, % at 4.98 µM; in the data active means inhibition above about 21%;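 further: 0% = vehicle only and 100% = reference blocker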
TLR4 MyD88 comp – inhibitors of human TLR4-MyD88 binding; O00206+Q99836; HeLa CL3-4 TLR4/MyD88 BLA complementation, FRET ratio; inhibition, % at 8.4 µM; actives 0.18% (n = 200,000); in the data active means inhibition above about 25%;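 further: 0% = vehicle and 100% = reference inhibitor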
GRK2 inh – blocks RNA aptamer binding to human GRK2; P25098; bead flow cytometry, FAM-aptamer displacement from GRK2; inhibition of aptamer binding, % at 10 µM; actives 0.59% (n = 330,000);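 active means inhibition of aptamer binding above 40%, roughly 3 SD of noise, on plates passing a quality check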;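 further: median bead fluorescence of bound FAM aptamer so fluorescent compounds give negative values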
Target sequence (P25098 whole entry, looked up): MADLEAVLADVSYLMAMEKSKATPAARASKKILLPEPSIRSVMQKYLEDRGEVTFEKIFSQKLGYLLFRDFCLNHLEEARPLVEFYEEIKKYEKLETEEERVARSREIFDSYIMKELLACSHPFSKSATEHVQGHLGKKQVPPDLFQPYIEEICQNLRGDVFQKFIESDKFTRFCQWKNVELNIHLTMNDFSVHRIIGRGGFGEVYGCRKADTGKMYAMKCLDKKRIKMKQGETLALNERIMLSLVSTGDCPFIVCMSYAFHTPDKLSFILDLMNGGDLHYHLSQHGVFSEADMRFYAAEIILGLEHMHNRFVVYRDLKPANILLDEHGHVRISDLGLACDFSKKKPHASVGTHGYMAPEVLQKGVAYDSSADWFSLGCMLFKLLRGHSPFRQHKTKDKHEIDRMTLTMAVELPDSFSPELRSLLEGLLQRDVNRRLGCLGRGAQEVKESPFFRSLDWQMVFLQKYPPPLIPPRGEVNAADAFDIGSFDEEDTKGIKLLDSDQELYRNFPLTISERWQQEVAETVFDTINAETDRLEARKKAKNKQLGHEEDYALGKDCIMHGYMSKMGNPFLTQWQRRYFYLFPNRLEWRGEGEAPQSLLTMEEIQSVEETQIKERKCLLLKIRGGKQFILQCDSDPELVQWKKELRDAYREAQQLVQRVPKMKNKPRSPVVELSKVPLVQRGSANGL
ANO1 block – inhibitors of mouse TMEM16A calcium-activated chloride channel; actives 1.2% (n = 310,000); normalized B-score (activity score, 25-100; higher = stronger inhibition) at 10 µM; Q8BHY3; AID 588511; HEK293 TMEM16A/YFP iodide influx fluorescence, ionomycin;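 active means ratio plate-corrected score three or more library SD toward inhibition, starting fluorescence score within five deviations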;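 further: score derived from kinetic fluorescence span divided by baseline fluorescence per well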
TMEM16A act – mouse TMEM16A channel activation, primary screen; Q8BHY3; HEK293 TMEM16A/YFP-H148Q/I152L, iodide quench fluorescence; hits give low values; B-score at 10 µM; actives 0.3% (n = 340,000); AID 623877;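 active means fluorescence-ratio B-score plate-corrected deviation score at least 3 library SD below zero, with starting fluorescence score within 5 deviations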;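 further: channel opened by trigger with iodide after compound preincubation; score built on the fluorescence ratio of max minus min over baseline; more negative score means more quench and so TMEM16A activation or potentiation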
TLR9-MyD88 inh – blocks human TLR9 binding to MyD88; Q9NR96+Q99836; CHO BLA complementation TLR9-MyD88, CCF4 FRET ratio; inhibition, % at 4.98 µM; actives 0.21% (n = 340,000); AID 504734;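 active means inhibition above the mean over all tested compounds plus 3 SD, cut at about 21% in these data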;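 further: 0% = DMSO only wells and 100% = clavulanate BLA inhibitor control wells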
GRK2 CP1 – confirmation of human GRK2 inhibitors displacing RNA aptamer | bead-bound GRK2, FAM-aptamer displacement, flow cytometry | actives 4% (n = 2,000) | AID 504451 | shares compounds with GRK2 inh | aptamer displacement, % at 10 µM;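 active means aptamer displacement above 40%, near three times the noise of non-fluorescent compounds, on plates passing quality checks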;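 further: negative values mostly reflect intrinsic compound fluorescence rather than true enhancement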
FAM quench CP1 – aptamer fluorescence quenching in GRK2 counter-screen. shares compounds with GRK2 inh. Carboxyfluorescein RNA aptamer on beads, flow cytometry quenching; hits give low values. fluorescence response (% of DMSO), % at 10 µM. 2,000 tested, under 10 active. AID 504580;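 active means compounds that quench the bead-bound fluorescent RNA probe, cutting fluorescence to under half of the solvent control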;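 further: counterscreen run without GRK2 so only probe quenching by compound is measured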
GRK2 CP2 – human GRK2 inhibition confirmation, cherry pick 2; shares compounds with GRK2 inh; bead-bound GRK2, FAM-aptamer displacement, flow cytometry; inhibition of aptamer binding, % at 10 µM; 360 tested, under 10 active; AID 504782;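 active means inhibition of aptamer binding above 40%, about triple the noise seen with nonglowing compounds, on plates passing quality control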;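 further: negative values mostly come from compounds that fluoresce themselves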
FAM quench SP – quenches fluorescent RNA aptamer, GRK2 hit artifact. shares compounds with GRK2 inh. carboxyfluorescein RNA aptamer beads, flow cytometry quenching; hits give low values. fluorescence response vs DMSO, % at 10 µM. 360 tested, under 10 active;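 active means response vs DMSO under 50%, meaning signal dropped by over half, treated as fluorescence quencher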;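 further: labelled aptamer on streptavidin beads without GRK2 as a quench counter-screen; 100% = bead fluorescence of DMSO wells and lower means quenching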
* hit, by the source's call; i = inactive; / = no result shown. Rows were chosen to be rich in hits. Some 2.2% of all compounds tested hit in one or more screens of this group.

SMILES	NOD2-RIPK2 inh	TLR4 MyD88 comp	GRK2 inh	ANO1 block	TMEM16A act	TLR9-MyD88 inh	GRK2 CP1	FAM quench CP1	others
CCOC(=O)c1ccccc1NC(=O)COC(=O)c1ccccc1C(=O)N(C)c1ccccc1	-3	/	44*	i	i	2	-2	98
O=C(c1cccc(S(=O)(=O)N2CCc3ccccc32)c1)N1CCN(c2ccccc2)CC1	-1	/	/	/	i	-6	6	92
COC(=O)[C@]12CCCCC=C1N(CCc1ccc(OC)c(OC)c1)C(=O)[C@H](CC(=O)NCCCCc1ccccc1)C2	-6	/	/	/	/	/	/	/
NC(Cc1ccc(F)cc1)c1csc(Nc2nccc(C(F)(F)F)n2)n1 (centres undefined)	-11	/	/	/	/	/	/	/
CC1CCCN(S(=O)(=O)c2ccc(NC(=O)C3CC(=O)N(c4ccccc4)C3)cc2)C1 (centres undefined)	-8	/	100*	i	i	13	3	102
O=C(CSc1n[nH]c(-c2ccc(Br)cc2)n1)N1CCOCC1	-7	/	20	/	i	6	-2	101
Cc1nc(C)c(-c2csc(NCc3ccco3)n2)s1	0	-11	0	i	i	1	/	/
Cc1ccc(NC(=O)c2cccc(S(=O)(=O)N3CCN(c4ccccc4)CC3)c2)nc1	-7	/	100*	i	i	0	-2	100
CCc1nn2c(N3CCOCC3)cc(C)nc2c1-c1ccccc1	-4	/	4	i	i	6	9	99
C#CCOCCOCCOCCNc1nc(N2CCN(C(=O)CCCCCCCCCCNC(=O)[C@H](CCCCN)n3cc(CCO)nn3)CC2)nc(N2CCN(C(=O)CCCCCCCCCCNC(=O)[C@H](CCCCN)n3cc(CCO)nn3)CC2)n1	8	/	0	i	i	-7	/	/
Cc1ccc(Oc2c(CO)c(-c3ccccc3)nn2C)cc1	-12	1	6	i	i	3	/	/
Fc1ccccc1-c1nnc2ccc3ccccc3n12	4	/	/	i	i	-1	/	/
CSc1ccccc1C(=O)Nc1ccccc1C	-1	13	0	i	i	-4	/	/
Cc1cccc(Cl)c1NNC(=O)Nc1c([N+](=O)[O-])c(C)nn1C	-11	/	44*	i	i	-2	0	100
O=C(O)c1ccccc1Nc1cccc(OCc2ccc3ccccc3n2)c1	-6	/	0	100*	i	-10	6	90
CCOC(=O)c1oc2c(C)c(O)ccc2c(=O)c1-c1nncn1-c1ccccc1	-2	-6	75*	i	i	-8	-2	102
COc1ccc(CCNC(=O)CS(=O)(=O)Cc2nc(-c3ccccc3Cl)oc2C)cc1OC	-4	/	66*	i	i	1	1	96	GRK2 CP2=-21;FAM quench SP=103
CCC1CCCCN1Cc1nc2c(c(=O)n(C)c(=O)n2C)n1CCCc1ccccc1 (centres undefined)	3	/	2	i	i	12	-1	104
COc1cccc(S(=O)(=O)Nc2ccc3c(c2)C(=O)N(C)C[C@H](OC)[C@H](C)CN[C@@H](C)CO3)c1	-24	/	/	/	/	/	/	/
COc1ccc(-c2cn3c(C)c(C(=O)N4CCCc5ccccc54)sc3n2)cc1	-6	0	81*	i	i	3	0	97
CCCCCNC(=O)C(c1ccncc1)n1c(=O)c(-c2ccco2)nc2ccccc21 (centres undefined)	-11	/	/	/	/	/	/	/
CC(NC(=O)c1ccc(C(C)(C)C)cc1)C(c1cccs1)N1CCOCC1 (centres undefined)	-11	/	53*	i	i	0	/	/	GRK2 CP2=5;FAM quench SP=102
COc1ccc(OC)c(CNC(=O)c2ccc(C)c(NC(=O)C3=C(C)OCCS3)c2)c1	3	/	0	i	i	-4	0	101
COc1ccccc1-n1cnnc1SCC(=O)N1CCN(C(=O)c2ccco2)CC1	-6	7	45*	i	i	4	1	99
Cc1nn(C(=O)c2cccs2)c(N)c1-c1ccccc1	2	2	1	i	i	4	/	/
SMILES	NOD2-RIPK2 inh	TLR4 MyD88 comp	GRK2 inh	ANO1 block	TMEM16A act	TLR9-MyD88 inh	GRK2 CP1	FAM quench CP1	others
Cc1ccc(CNC(=O)CCS(=O)(=O)c2ccc3c(c2)NC(=O)C(C)S3)cc1 (centres undefined)	1	/	8	i	i	8	/	/	GRK2 CP2=9;FAM quench SP=102
CCCCC(=O)Nc1ccc(C(=O)NNC(=O)c2ccco2)cc1	-4	-6	65*	i	i	5	0	93
Cc1cc(C)c(NC(=O)CN2C(=O)NC3(CCCCC3)C2=O)c(Cl)c1	3	3	83*	i	i	1	3	96
CCc1sc(C(=O)Nc2nccs2)cc1C	-2	/	30	i	i	-18	0	97
Cc1cc(C(=O)CCl)c(C)n1-c1c(C)n(C)n(-c2ccccc2)c1=O	11	16	0	i	i	4	/	/
O=C(NCC1CCCO1)C1CCCN(Cc2cnn(-c3ccccc3)c2-n2cccc2)C1 (centres undefined)	-4	-2	0	i	-25*	0	-7	98
CN(C)C(=O)c1cccc(-c2cnc3c(NC=O)cc(-c4ccccc4F)cn23)c1	7	/	/	/	/	/	/	/
O=C(Cc1cccs1)NCc1cccc(Br)c1	-2	/	55*	i	i	0	2	102
CCCCOC(=O)C(C)c1c(C)[nH]c(=S)[nH]c1=O (centres undefined)	3	-5	4	i	i	-13	/	/
CC1CN(S(=O)(=O)c2cccc(C(=O)Nc3ccc(S(=O)(=O)NC4=NCCCCC4)cc3)c2)CC(C)O1 (centres undefined)	-21	/	0	i	i	-6	-3	98
CCCCCC(=O)N1CC2(CC(c3cccc(NC(=O)CC(c4ccccc4)c4ccccc4)c3)=NO2)C[C@@H]1C(N)=O (some centres undefined)	-4	/	0	i	i	-4	/	/	GRK2 CP2=-19;FAM quench SP=96
O=c1ccc2cc(S(=O)(=O)N3CCOCC3)ccc2o1	0	6	56*	i	i	-4	-5	101
COc1ccc(CCNC(=O)C2(C)CCC(=O)N2Cc2ccc(C)cc2)cc1OC (centres undefined)	-5	/	2	i	i	-1	-1	85
CCc1ccc2nc3c(c(C(=O)O)c2c1)CCC3	7	-6	13	i	i	2	/	/	GRK2 CP2=13;FAM quench SP=101
CCOCCc1nnc(NC(=O)C2CC(=O)N(c3ccc(OCC)cc3)C2)s1 (centres undefined)	-7	/	93*	i	i	-11	0	96
CN(C)CCNC(=O)c1cccc(-c2cnc3c(NC=O)cc(/C=C/c4ccccc4)cn23)c1	8	/	/	/	/	/	/	/
